From PubChem BioAssay
TRPV1 potentiator: enhances activation of the human vanilloid receptor TRPV1. Q8NER1. TRPV1-expressing cells, Fluo-8 calcium influx, capsaicin EC20 potentiation. potentiation, % at 8.33 µM. 0.02% of 320,000 active; in the data active means potentiation above about 80%; inconclusive means between about 30% and that limit; further: 0% is about no effect
Target sequence (Q8NER1 whole entry, looked up): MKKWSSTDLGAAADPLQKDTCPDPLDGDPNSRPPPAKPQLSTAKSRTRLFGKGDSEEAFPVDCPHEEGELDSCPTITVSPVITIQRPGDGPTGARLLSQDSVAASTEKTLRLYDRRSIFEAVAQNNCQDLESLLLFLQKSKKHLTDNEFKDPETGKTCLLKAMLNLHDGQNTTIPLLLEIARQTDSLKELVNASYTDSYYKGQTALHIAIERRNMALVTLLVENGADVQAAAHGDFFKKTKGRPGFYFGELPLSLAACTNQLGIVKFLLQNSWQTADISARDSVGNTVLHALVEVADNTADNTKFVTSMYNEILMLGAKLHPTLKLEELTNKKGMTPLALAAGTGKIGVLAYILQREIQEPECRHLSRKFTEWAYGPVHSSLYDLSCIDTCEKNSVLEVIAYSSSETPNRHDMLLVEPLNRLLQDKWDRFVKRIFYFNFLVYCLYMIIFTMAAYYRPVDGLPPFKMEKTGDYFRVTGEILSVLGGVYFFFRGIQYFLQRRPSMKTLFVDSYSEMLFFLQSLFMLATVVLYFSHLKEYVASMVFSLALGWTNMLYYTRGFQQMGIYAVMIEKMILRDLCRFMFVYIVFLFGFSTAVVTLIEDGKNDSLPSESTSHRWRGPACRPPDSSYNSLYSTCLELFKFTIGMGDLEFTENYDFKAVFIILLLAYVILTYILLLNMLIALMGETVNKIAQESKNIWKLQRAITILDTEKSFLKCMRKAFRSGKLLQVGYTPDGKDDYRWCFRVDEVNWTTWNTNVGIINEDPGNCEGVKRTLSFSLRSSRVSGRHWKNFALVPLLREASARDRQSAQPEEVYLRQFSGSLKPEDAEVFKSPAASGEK
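TRPV1-expressing cells were cultured overnight at 35.5C and loaded with Fluo-8 calcium dye for 40 to 90 min at room temperature. After a 10 s baseline, compound was added and calcium influx was read kinetically for 3 min (ex 480/em 520 nm).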
TRPV1 ag: agonists of human vanilloid receptor 1 (TRPV1); AID 540275; 0.19% of 320,000 active; activation, % at 8.33 µM; TRPV1-expressing cells, Fluo-8 calcium influx, agonist mode; Q8NER1; in the data active means activation above about 80%; inconclusive means between about 30% and that limit; further: 0% is about no effect
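TRPV1-expressing cells were cultured overnight at 35.5C and loaded with Fluo-8 calcium dye for 40 to 90 min at room temperature. After a 10 s baseline, compound was added and calcium influx was read kinetically for 3 min (ex 480/em 520 nm).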
D1 potentiator: enhances dopamine response at the human D1 receptor; P21728; HEK293 TREx D1 cells, calcium flux, dopamine EC20 potentiation; potentiation, % at 10 µM; 0.036% of 360,000 active; in the data active means potentiation above about 30%; further: 0% is about no effect
D1 antag: blocks dopamine activation of the human D1 receptor; AID 504652; P21728; 3.2% of 360,000 active; activity change, negative = inhibition, % at 10 µM; HEK293 TREx D1 cells, calcium flux, dopamine EC80; hits give low values; in the data active means activity change below about -30%; further: on the % scale 0 is the no-effect control and ±100 the full control effect
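HEK293 T-REx cells expressing inducible, force-coupled D1 receptor; no-wash Ca dye, 30–90 min RT. Cmpd → 180 s read at 1 Hz → EC80 DA → 180 s read.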
D1 agonist: human D1 receptor agonism; activation, % at 2 µM; AID 504660; 1% of 360,000 active; P21728; HEK293 T-REx D1 cells, calcium flux, agonist mode; in the data active means activation above about 30%; further: 0% is about no effect
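Agonism was scored from calcium flux recorded over 180 s (1 read/s) after pintool compound addition, following a 10-cycle baseline. Cells were inducible force-coupled HEK293 TREx D1, plated overnight at 30 C and loaded with no-wash calcium dye.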
* marks the source's active call; other numbers are inactive results; ? = inconclusive; nt = no result given; ! = not confirmed by another sample. Most compounds without a hit are left out; they make up all but 4.2% or so of the library.

SMILES | TRPV1 potentiator | TRPV1 ag | D1 potentiator | D1 antag | D1 agonist
S=C(NCCc1ccc(Cl)cc1)NC1CCCCC1 | -5 | ? | -8 | -41* | 17
COc1ccc(C2(C(=O)Nc3ccc(C)cc3)CCOCC2)cc1 | 2 | -3 | -6 | -12 | 3
CCOc1ccc(CNC(=O)c2cc3c(=O)n(C)c4ccccc4c3s2)cc1 | nt | nt | 5 | 1 | 0
CN(C)CC/C=C1\c2ccccc2COc2ccccc21 | 1 | -3 | -5 | -79* | 14
CCOc1ccccc1Nc1nnc(-c2cc3cc(OC)ccc3oc2=O)s1 | nt | nt | -3 | -15 | 56*
Cc1ccc2c(c1)c(=O)c(C(=O)c1ccc3c(c1)OCO3)cn2Cc1cccc(F)c1 | nt | nt | -3 | -66* | 2
CCc1ccc(NC(=O)CSC2=Nc3ccccc3C3=NC(CC(=O)NCc4ccc5c(c4)OCO5)C(=O)N23)cc1 (stereo not given) | nt | nt | -3 | -7 | 4
COc1ccc(NC(=O)c2c(NC(=O)COc3ccc(Cl)cc3)sc3c2CCCCC3)cc1 | nt | nt | -1 | 14 | -1
CCc1cccc(C)c1NC(=O)CSc1nc2ccccc2n1CC(=O)N(C)C | 3 | -2 | -2 | -35* | 0
CCOc1cc(C(=O)Nc2ccc(NC(=O)c3cc4ccccc4o3)c(OC)c2)cc(OCC)c1OCC | nt | nt | 0 | -2 | 0
COc1ccc2c(c1)[nH]c1c(=O)n(N)cnc12 | 0 | -1 | -5 | 2 | 1
Cc1ccc(CNc2nc3ccccc3n3cnnc23)cc1 | 5 | 0 | -4 | -37*! | -1
COc1ccc(NC(=O)C2CCCN(c3ncccn3)C2)cc1 (stereo not given) | -23 | 28 | nt | 0 | 6
COc1ccc(S(=O)(=O)N2CCN(C3CCCCCCC3)CC2)cc1 | -30 | 28 | -7 | -68*! | -1
COc1ccccc1NC(=O)Nc1ccc2c(c1)CCC2 | -14 | ? | 38* | -14 | 2
Cc1ccccc1CS(=O)(=O)CCC(=O)NCCCN1CCN(c2ccccc2F)CC1 | 0 | 3 | -10 | -6 | -1
Cc1ccccc1CNC(=O)C1=Cc2ccccc2OC1 | nt | nt | -2 | -14 | 5
COC(=O)C1=C(C)N(Cc2ccccc2)C(=NCc2cccc(Cl)c2)N[C@H]1c1cccc(F)c1 | -14 | ? | 0 | -4 | 32*
CCCCc1nn2c(=O)cc(COC(=O)c3ccccc3NC(=O)c3cccc(C)c3)nc2s1 | nt | nt | -1 | 2 | -1
O=C(Cc1ccccc1F)Nc1nc(-c2cccs2)cs1 | -2 | 81* | -6 | 13 | 6
COc1ccc(N(Cc2ccccc2)S(=O)(=O)c2ccc(C)cc2)cc1 | 4 | 2 | -7 | -30* | 15
CC(Sc1ccc(Cl)cc1)C(=O)Nc1ccc(S(=O)(=O)N2CCOCC2)cc1 (stereo not given) | 14 | 0 | -10 | -21 | 56*
CCC1CN(C(=O)N2CCC(C(=O)N(C)Cc3ccccc3)CC2)c2ccccc2O1 (stereo not given) | nt | nt | -3 | 1 | 1
Cc1cc(NC(=O)C2CC(c3ccc(F)cc3)=NO2)n(-c2ccccc2)n1 (stereo not given) | -2 | 2 | nt | -64* | 1
COc1ccc(C(=O)Nc2ccc(Nc3ccccc3)cc2)cc1[N+](=O)[O-] | -2 | 1 | -2 | -19 | 5
SMILES | TRPV1 potentiator | TRPV1 ag | D1 potentiator | D1 antag | D1 agonist
CCc1ccccc1Nc1sc(C(=O)c2ccccc2)c(N)c1S(=O)(=O)c1ccccc1 | nt | nt | -1 | 6 | 13
Cc1cc(C)c2oc(-c3cccc(NC(=O)COc4ccc([N+](=O)[O-])cc4)c3)nc2c1 | nt | nt | 0 | 5 | 2
CCN(C(=O)CSc1nc2ccccc2n1CC(=O)Nc1cccc(C#N)c1)c1ccccc1 | nt | nt | -1 | -1 | 1
CCCNC(=O)C1CCN(c2nc(C)cc(C)n2)CC1 | 5 | 0 | 2 | -14 | -1
COc1cccc(NS(=O)(=O)c2ccc(Br)s2)c1 | 3 | 89* | -4 | -35* | 19
CCOC(=O)C1CCN(C(=O)CCn2c(=O)[nH]c3ccsc3c2=O)CC1 | 6 | -4 | -7 | -37* | 2
O=C(Cc1ccc(Cl)cc1)Nc1cc(S(=O)(=O)N2CCOCC2)ccc1N1CCCC1 | -6 | 6 | 0 | -5 | -4
CCOC(=O)c1ccc(NC(=O)CSc2nc(-c3ccc(OC)cc3)cc(C(F)(F)F)c2C#N)cc1 | nt | nt | -6 | 3 | 16
COc1ccc(NC(=O)CCS(=O)(=O)c2cccc3nonc23)cc1 | -1 | 2 | -2 | -7 | 0
CCCn1c(CN(C)Cc2ccccc2)nc2c1c(=O)n(C)c(=O)n2C | 3 | 0 | 0 | -43* | 4
Cc1cc2c(NC(=O)Nc3ccccc3)cccc2nn1 | 12 | 87* | -1 | 7 | 9
CCOC(=O)c1c(NC(C)=O)c2c3c(sc2n1Cc1nc(-c2ccccc2Cl)oc1C)CCCC3 | nt | nt | -2 | -5 | 2
COc1ccccc1C(=O)Nc1nnc(S(=O)(=O)N(C)c2ccc(Cl)cc2)s1 | nt | nt | -2 | -3 | 7
Cc1noc(C)c1CSCC(=O)N(C)CC(=O)Nc1ccc(F)cc1 | 5 | 3 | 4 | -1 | 3
O=C(CN1CCCCC1)Nc1ccccc1 | 4 | 2 | -4 | -2 | 3
Fc1ccc(C2CCNCC2COc2ccc3c(c2)OCO3)cc1 (stereo not given) | 2 | 2 | -5 | 7 | 38*
Fc1ccc(Nc2ccc(-c3ccc(F)cc3)nn2)cc1 | -10 | 8 | -8 | -45* | 2
O=C(NCCc1c[nH]c2ccccc12)Nc1ccccc1C(F)(F)F | nt | nt | -3 | -4 | 5
Cc1ccc(NC(=O)CN(C)C(=O)c2cccc(-n3cccc3)c2)cc1 | 13 | 3 | -8 | -40* | 0
COc1cccc(CNC(=O)CCc2cn(Cc3ccccc3Cl)c3ccccc23)c1 | nt | nt | 1 | -9 | 33*
CN(C(=O)c1cc(S(=O)(=O)N2CCc3ccccc32)cn1C)C1CCCCC1 | -7 | 10 | 1 | -54* | 3
CN(Cc1nccs1)C(=O)c1ccc(OC2CCN(CCc3ccccc3)CC2)cc1 | 5 | 1 | -11 | -54* | 6
COc1cccc(COC(=O)c2ccc(S(=O)(=O)N3CCC(C)CC3)cc2)c1OC | -1 | 4 | -2 | 2 | 10
COc1cc(C(=O)Nc2cc3c(cc2C)n(C)c(=O)c(=O)n3C)cc(OC)c1OC | nt | nt | -1 | 5 | 1
O=C(CN1CCN(Cc2ccc(F)cc2Cl)S1(=O)=O)Nc1ccc(F)cc1 | nt | nt | -3 | -20 | 48*
CCOC(=O)c1sc(NC(=O)Nc2ccc(Cl)cc2)nc1C | 25 | 0 | -11 | -44* | 20
O=C(O)C1(P(=O)(c2ccccc2)c2ccccc2)CCCC1 | -7 | 1 | -9 | 6 | 1
Cc1cc(C(=O)N/N=C/c2ccc(-c3cccc(Cl)c3)o2)n[nH]1 | 20 | -4 | 0 | 19 | 66*
